# FBW7 activator: activators of human E3 ligase FBW7; Q969H0; AlphaScreen FBW7–phospho-cyclin E peptide binding, activator screen; normalized activity (activation), % at 26.1 µM; 650,000 tested, 0.13% active; in the data active means normalized activity above about 1.9%;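 further: purified mutant Fbw7 with reduced substrate affinity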
# Target sequence (Q969H0 whole entry, looked up): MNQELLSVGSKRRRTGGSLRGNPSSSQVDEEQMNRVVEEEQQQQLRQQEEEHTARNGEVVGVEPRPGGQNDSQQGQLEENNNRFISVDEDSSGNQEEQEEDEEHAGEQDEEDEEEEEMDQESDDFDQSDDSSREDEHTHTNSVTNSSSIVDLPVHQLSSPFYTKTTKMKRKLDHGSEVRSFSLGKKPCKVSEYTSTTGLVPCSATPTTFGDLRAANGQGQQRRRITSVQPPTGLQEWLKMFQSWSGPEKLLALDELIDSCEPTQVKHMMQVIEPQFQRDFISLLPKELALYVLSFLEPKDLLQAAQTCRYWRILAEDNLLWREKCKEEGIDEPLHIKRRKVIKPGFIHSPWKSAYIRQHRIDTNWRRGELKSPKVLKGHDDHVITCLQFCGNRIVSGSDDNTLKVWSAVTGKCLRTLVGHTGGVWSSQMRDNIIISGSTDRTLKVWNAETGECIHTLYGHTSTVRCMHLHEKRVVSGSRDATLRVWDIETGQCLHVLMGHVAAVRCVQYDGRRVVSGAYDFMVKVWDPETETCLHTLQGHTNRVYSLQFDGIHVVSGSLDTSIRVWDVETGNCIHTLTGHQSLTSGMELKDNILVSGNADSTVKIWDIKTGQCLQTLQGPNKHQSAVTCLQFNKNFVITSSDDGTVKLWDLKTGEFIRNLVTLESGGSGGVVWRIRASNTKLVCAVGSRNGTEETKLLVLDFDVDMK
# GPR151 activ: activates the human receptor GPR151; PathHunter beta-arrestin GPR151 cells, luminescence; 650,000 tested, 1% active; AID 1508602; activation, % at 11.2 µM; Q8TDV0; in the data active means activation above about 4.9%
# MITF primary: blocks human microphthalmia-associated transcription factor; 650,000 tested, 0.91% active; AlphaScreen MITF homodimerization, bead proximity signal; O75030; inhibition, % at 2.6 µM; AID 1259374; in the data active means inhibition above about 50%
# TEAD-YAP inh: TEAD-YAP interaction inhibition. HEK-TIYL cells, TEAD-Gal4/YAP UAS-luciferase luminescence. inhibition, % at 9.12 µM. 640,000 tested, 1.4% active. AID 1259422; in the data active means inhibition above about 32%
# Numbers stand for hits; 0 = inactive; - = not tested or not shown. Compounds with a hit are over-represented: about 3.4% of the library has one in this group of screens.
SMILES,FBW7 activator,GPR151 activ,MITF primary,TEAD-YAP inh
CC(C)C(=O)NC(c1ccccc1)c1ccc2cccnc2c1O (stereo not drawn),0,0,0,89.6
CC1CCCN(C2=NC(=O)/C(=C\c3ccc(O)cc3)S2)C1 (stereo not drawn),0,0,0,61.0
O=C(C1CCN(Cc2nc3ccccc3[nH]2)CC1)N1CCN(C2CCCCC2)CC1,0,0,0,0
COCCNc1ccnc2c(-c3ccc(CCC(=O)O)cc3)cnn12,0,0,0,50
Cc1c(NC(=O)/C(=C\c2ccccc2)NC(=O)c2ccccc2)c(=O)n(-c2ccccc2)n1C,1.9,0,0,0
CCOc1ccc(S(=O)(=O)Nc2cc(OC)ccc2OC)cc1,0,0,0,63.3
Cc1cc(C(=O)NN=C2CCN(C)CC2)c2ccccc2n1,0,0,0,51.0
Cc1cc(OCCNCCN)ccc1C(C)C,0,0,0,0
O=C(NCc1ccc(F)cc1)c1ccc(Br)cc1,0,0,0,0
Cc1c(N)cccc1-c1nc2ccccc2s1,0,0,0,35
Cc1c(C(=O)Nc2ccccc2F)sc2ncnc(N3CCN(c4ccccc4)CC3)c12,1.9,0,0,0
O=C(CSc1nnc2c(n1)[nH]c1ccccc12)Nc1ccc(C(=O)N2CCCCC2)cc1,0,0,0,33.9
CCOC(=O)c1c(NC(=O)CSc2n[nH]c(-c3ccccc3)n2)sc(C(C)=O)c1C,0,0,0,0
NNC(=O)/C(=C/c1ccc([N+](=O)[O-])cc1)NC(=O)c1ccco1,0,0,0,50
c1cc(-c2ccnc(Nc3ccc(-n4cnnc4)cc3)n2)cc(N2CCOCC2)c1,0,0,0,45
CC(C)n1cnc2c(NCc3nc4ccccc4[nH]3)nc(Nc3ccc(C(F)(F)F)cc3)nc21,0,0,0,55.8
O=C(Cn1cnc2c(cnn2CCO)c1=O)N1CCCC1,0,0,0,0
CCN(CC)C(=O)c1ccc2nc(NC(=O)c3ccc(OC(C)=O)cc3)sc2c1,2.0,0,0,78
COc1ccc2ccccc2c1CN1CCN(C(=O)c2cccnc2)CC1,0,0,0,0
O=c1c(O)cc2c(-c3ccccc3)c3cc(O)c(O)c(Br)c3oc-2c1Br,0,0,96,0
OCCC1CCCCN1c1ccnc2c(-c3cccc(Cl)c3)cnn12 (stereo not drawn),0,0,0,90
COc1ccccc1/C=C1/SC(=S)N(CCCC(=O)O)C1=O,0,0,0,45.6
O=c1cc(-c2ccccc2)[nH]c2ccccc12,0,0,0,46
COc1cc(/C=C2\C(=O)N(c3cccc(C(=O)O)c3)N=C2C)c(Br)cc1O,0,0,62,0
C[C@@H]1CN(Cc2nnnn2CC(=O)N2CCSCC2)C[C@H](C)O1,0,0,0,0
SMILES,FBW7 activator,GPR151 activ,MITF primary,TEAD-YAP inh
Cn1c(=O)c2nc(SCC(=O)Nc3ccc(C(F)(F)F)cc3)n(C)c2n(C)c1=O,0,0,0,0
O=C(CCC(=O)Nc1cc(C(F)(F)F)ccc1Cl)N/N=C\c1ccc(O)cc1,0,0,0,0
Cn1c(C(=O)NCCc2ccccc2)cc2sccc21,0,0,0,41.3
CCCCNC1CCN(c2nc(C)c3cc(C)ccc3n2)CC1,0,0,0,0
CC1CCN(Cc2cc(COC(C)C)c3cccnc3c2O)CC1,0,0,85.4,0
Nc1ccc2cc3ccc(N)cc3nc2c1,0,0,75,0
O=C(O)CC12CC3CC(C1)CC(n1ncc(NC4CCCCCC4)c(Cl)c1=O)(C3)C2,0,0,0,0
Cc1c(C#N)c2nc3c(c(-c4ccccc4)c2n1-c1ccccc1)C(=O)CC(C)(C)C3,0,0,0,0
N=C1/C(=C/c2cccn2-c2cc([N+](=O)[O-])ccc2Cl)C(=O)N=C2SC=CN12,0,0,0,36
O=C(c1ccccc1F)N1CCN(Cc2ccc(Br)cc2)CC1,0,0,0,0
COc1ccc(C(=O)NCc2cn3ccc(C)cc3n2)cc1OC,0,0,0,0
COc1ccc(C2=N/C(=C\c3ccc(SC)cc3)C(=O)O2)cc1,0,0,0,0
O=C1c2ccccc2-c2onc3c(N4CCCCC4)cc(N4CCOCC4)c1c23,0,0,61.7,0
Cc1ccc(S(=O)(=O)c2nc(-c3ccc(Cl)cc3Cl)oc2N(C)C)cc1,0,0,0,0
O=[N+]([O-])c1cc(CN2CCN(c3cccc(C(F)(F)F)c3)CC2)c2cccnc2c1O,0,0,100,0
NC(=O)c1ccc(NC(=O)c2ccc([N+](=O)[O-])cc2)cc1,0,0,0,0
COc1cc(/C=C2\C(=O)NC(=O)N(C)C2=O)cc(I)c1OC,0,0,0,0
Cc1ccc(CNC(=O)CCc2nnc(C3(c4ccc(Cl)cc4)CCC3)o2)s1,0,0,0,0
CN(C)Cc1ccc2c(sc3nc4n(c(=O)c32)CCCCC4)c1O,0,0,0,53
O=C(N/N=C/C1CC2CCC1C2)c1cccc2ccccc12 (stereo not drawn),0,0,0,37
CCOC(=O)c1c(C)oc2ccc(NS(=O)(=O)c3ccc(Cl)cc3)cc12,0,0,0,0
Cc1cc(Cl)ccc1OCC(=O)Nc1nccs1,0,0,0,65.2
Cc1ccc(C)c(Cc2c(C)nc3nc(SCc4c(F)cccc4Cl)nn3c2C)c1,0,0,0,0
COc1cc(C(=O)NCc2cccnc2)c([N+](=O)[O-])cc1OC,0,0,0,0
CCC(C)NCCOCCOc1ccccc1 (stereo not drawn),0,0,0,0
SMILES,FBW7 activator,GPR151 activ,MITF primary,TEAD-YAP inh
CCC(=O)Oc1ccc(C(=O)Nc2ccc(N(C)C)cc2)cc1,0,0,0,38
COc1cc2nc(Cl)nc(NCc3cccc(C(F)(F)F)c3)c2cc1OC,0,0,0,0
O=C(CN1CCOCC1)N/N=C/c1c(O)ccc2ccccc12,0,0,0,36
Fc1ccc(-n2ncc3c(NC4CCCC4)ncnc32)cc1,0,0,0,0
COc1ccc(C(=O)Nc2ccccc2C(=O)Nc2nc3ccccc3n2C)cc1,0,0,0,94.1
COc1ccc(/C(C#N)=C/c2ccc3c(c2)OCO3)cc1OC,0,0,0,37
Cc1cccc(N(C)S(=O)(=O)c2ccc(-n3cccn3)cc2)c1,0,0,0,0
CC(=O)c1c(C)oc2ccc(NS(=O)(=O)c3c(C)cc(C)cc3C)cc12,0,0,0,37
CCN(CC)C(=O)C1CCCN(c2nc(NC3CC3)c3ncn(C4CCCCC4)c3n2)C1 (stereo not drawn),0,0,0,0
CCc1c(C)nc2ccc(C(=O)O)cc2c1Cl,0,0,0,0
O=C(N/N=C/c1ccc(O)cc1)c1cc(O)c(O)c(O)c1,0,0,59.3,0
CCOC(=O)C1=C(N)Oc2cc(C)oc(=O)c2C1c1ccccc1Cl (stereo not drawn),0,0,0,0
CC[C@@H](Cn1nnc2ccccc2c1=O)NC(=O)C1CCCC1,0,0,0,0
COc1cc(SC)ccc1C(=O)Nc1nc2c(s1)CCCC2,0,0,0,98.3
Cc1ccc2c(Cl)cc(Cl)c(OCC(=O)OCC(N)=O)c2n1,0,0,0,0
CC(C)CS(=O)(=O)Nc1ccc2c(c1)N(C(=O)c1cccs1)CC2,0,0,0,0
COc1ccc(C(CNC(=O)c2ccc(Br)cc2)N(C)C)cc1 (stereo not drawn),0,0,0,0
